From ChEMBL document CHEMBL3988442, “University of Dundee, Small-Polar-MMV Screening Library” (2021) come the findings set out here.

SMILES strings stand for the structures.

The first assay addresses T1, Arginase-2, mitochondrial (Homo sapiens) (UniProt P78540).
T1 sequence (whole entry): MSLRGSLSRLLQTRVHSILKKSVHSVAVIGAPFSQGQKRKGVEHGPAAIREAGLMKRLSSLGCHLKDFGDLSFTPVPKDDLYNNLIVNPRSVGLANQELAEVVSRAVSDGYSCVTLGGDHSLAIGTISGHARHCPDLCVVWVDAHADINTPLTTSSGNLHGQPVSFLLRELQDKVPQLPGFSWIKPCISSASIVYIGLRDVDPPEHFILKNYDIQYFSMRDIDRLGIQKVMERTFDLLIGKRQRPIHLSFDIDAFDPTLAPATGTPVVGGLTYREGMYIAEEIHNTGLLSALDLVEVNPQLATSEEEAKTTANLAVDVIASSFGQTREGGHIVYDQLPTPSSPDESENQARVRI
The experiment in a line: in vitro enzyme assay to detect the production of urea directly proportional to the activity of Arginase II. Also noted: scale not given: in the data most compounds retested in dose-response had high values. To be noted: 33.3 µM. It counts as functional.
As for `CCn1cc(Br)c(C(=O)NCc2cccnc2)n1`, the Percent Effect is -9.65%.
On the same count and under the same terms, then `Cn1nc2c(cc1=O)CN(CCc1nc3ccccc3c(=O)[nH]1)CC2`, with 2.27%; and `COc1cccc2c1OCC(CNC(=O)CSc1nc(N)n[nH]1)C2` (stereo not drawn), with -3.23%; and `COCCCNC(=O)CN(C)C(=O)c1cc(C)ccc1N(C)C(C)C`, with -3.88%.
Same read-out and setting: then `c1ccc2sc(CN3CCCC3c3noc(C4CC4)n3)nc2c1` (stereo not drawn), with 0.185%; and `COCCO[C@@H]1CCN(Cc2csc(C)n2)[C@H]1Cc1ccccc1`, with -1.24%; and `C[C@@H]1CN(C(=O)c2ccsc2)C[C@]12CCN(c1ccsc1)C2=O`, with -1.63%.
Still for that read-out and setting: the figure for `CC(O)CC(C)(C)CNC(=O)NCc1cccc(-n2cncn2)c1` (stereo not drawn) is 4.22%; for `Cc1c(C(=O)NCC(C)C)nnn1-c1cccc2c1CCN(C)C2` it is -2.37%.
As for `COc1ccc(CNCC(C)Oc2ccccn2)cc1Br` (stereo not drawn), the Percent Effect was -4.75%.
On the same count and under the same terms, then `Cc1ccc(CN2CCc3ncc(CNS(C)(=O)=O)n3CC2)o1`, with -1.6%; and `Cc1nc(CN2CCCC(NCc3c(C)nc4sccn34)C2)no1` (stereo not drawn), with 0.712%.
With `Cc1cn2nc(N3CCCN(Cc4noc(C)n4)CC3)sc2n1`, the Percent Effect is 1.94%.
On the same count and under the same terms, then `CC(NC(=O)NCCNc1cnccn1)c1cccs1` (stereo not drawn), with 2.49%; and `CCOCC1CN(Cc2cccc(C#N)c2)Cc2nccn2C1` (stereo not drawn), with -2%.
In the case of `COc1ccc(OCc2nc(C(=O)N3CC[C@H](O)[C@@H](O)C3)co2)cc1`, the Percent Effect was -0.476%.
Same read-out and setting: then `O=C(CN1CCCC1Cn1cncn1)NCCc1c(F)cccc1F` (stereo not drawn), with 0.719%.
`CN(C)c1ncnc2c1CCN(CC1CCOC1)CC2` (stereo not drawn): the Percent Effect is -2.87%.
The same measure, in the same setting: the figure for `CC(C)N(CC(N)=O)Cc1csc(COc2ccc(F)cc2)n1` is -4.18%.
On the same count and under the same terms, then `Cc1nc(CN2CCCN(C(=O)c3ccccn3)CC2)oc1C`, with 4%.
Same read-out and setting: the figure for `O=C(c1cccnc1N1CCOCC1)N1CCCC1Cn1cccn1` (stereo not drawn) is 0.632%; for `CCN(C(=O)CN(C)C(c1cccc(F)c1)c1ccccn1)C1CC1` (stereo not drawn) it is -2.49%; for `Cc1nc(C2(NCC(=O)NCCc3cccs3)CCCC2)no1` it is -9.47%.
`CO[C@H]1CN(C(=O)c2ccccn2)[C@@H]2CCCO[C@H]12`: the Percent Effect is 1.59%.
Same read-out and setting: then `CCO[C@@H]1CO[C@@]2(CCCN(C(=O)c3ccc(OC)c(F)c3)C2)C1`, with 11%.
For `CC(C)S(=O)(=O)c1nnc(CCNC(=O)OC(C)(C)C)o1`, the Percent Effect was -9.33%.
On the same count and under the same terms, the figure for `CCc1c(C(=O)NC2CCS(=O)(=O)C2)cnn1-c1ccc(F)cc1` (stereo not drawn) is 1.9%; for `CCn1nccc1CNC(=O)NC1CCCCC1` it is 0%.
On the same count and under the same terms, then `CN(Cc1ccsc1)C(=O)Nc1cccnc1N1CCCC1`, with 0.719%; and `CCCC1(CO)CCCN(c2ncccc2F)C1` (stereo not drawn), with -2.38%.
On the same count and under the same terms, then `Cc1nc[nH]c1-c1nc2cc(S(=O)(=O)N3CCCC3)ccc2n1C`, with 20%.
Regarding `CCNC(=O)N(C)Cc1ccc(SC)c(OC)c1`, the Percent Effect is 7.92%.
Consider `COCC(=O)N1CCC(c2nc3ccc(-c4ccccc4)cn3n2)CC1`, for which the Percent Effect stood at 4.79%.
On to `CC(C(=O)NCc1ccnc(N2CCN(C)CC2)c1)n1cccn1` (stereo not drawn), for which the Percent Effect came to 3.06%.
On the same count and under the same terms, then `CCc1c(C)nc2cc(C3CCN(Cc4ccccc4F)C3)nn2c1O` (stereo not drawn), with 2.09%.
Still for that read-out and setting: then `O=C(COc1ccc(C(F)(F)F)cc1)NS(=O)(=O)c1cccnc1`, with 0.383%; and `CN(C)S(=O)(=O)c1ccc(OCCNCCn2cccn2)cc1`, with 1.5%; and `O=C(CN1CCCC(O)C1)NC(=O)NCc1cccs1` (stereo not drawn), with -3.55%.
In the case of `CCOc1ncccc1CNC(=O)N1CCCC1c1ccncc1` (stereo not drawn), the Percent Effect stood at 4.17%.

A further assay has as its target T2, Proteasome subunit beta (Trypanosoma cruzi) (UniProt O96673).
T2 sequence (whole entry): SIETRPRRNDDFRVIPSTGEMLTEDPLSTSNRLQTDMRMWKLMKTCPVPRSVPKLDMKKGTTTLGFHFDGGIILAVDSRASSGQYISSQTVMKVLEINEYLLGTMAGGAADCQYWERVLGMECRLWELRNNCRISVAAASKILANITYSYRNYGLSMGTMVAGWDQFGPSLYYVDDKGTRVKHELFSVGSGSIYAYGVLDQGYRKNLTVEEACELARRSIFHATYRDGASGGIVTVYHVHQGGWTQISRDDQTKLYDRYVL
The experiment in a line: Trypanosoma cruzi proteasome chymotrypsin-like activity (TcProtChymo) assay. It counts as functional. Set-up: scale not given: in the data most compounds retested in dose-response had high values. The conditions noted are these: 9.37 µM.
As to `CCn1cc(Br)c(C(=O)NCc2cccnc2)n1`, the Percent Effect worked out at 19.3%.
Still for that read-out and setting: then `Cn1nc2c(cc1=O)CN(CCc1nc3ccccc3c(=O)[nH]1)CC2`, with 17.9%; and `COc1cccc2c1OCC(CNC(=O)CSc1nc(N)n[nH]1)C2` (stereo not drawn), with 8.84%.
Still for that read-out and setting: then `COCCCNC(=O)CN(C)C(=O)c1cc(C)ccc1N(C)C(C)C`, with 0%; and `c1ccc2sc(CN3CCCC3c3noc(C4CC4)n3)nc2c1` (stereo not drawn), with 0%; and `COCCO[C@@H]1CCN(Cc2csc(C)n2)[C@H]1Cc1ccccc1`, with -1.29%.
Same read-out and setting: then `C[C@@H]1CN(C(=O)c2ccsc2)C[C@]12CCN(c1ccsc1)C2=O`, with 2.91%; and `CC(O)CC(C)(C)CNC(=O)NCc1cccc(-n2cncn2)c1` (stereo not drawn), with 9.53%; and `Cc1c(C(=O)NCC(C)C)nnn1-c1cccc2c1CCN(C)C2`, with 11.2%.
As for `COc1ccc(CNCC(C)Oc2ccccn2)cc1Br` (stereo not drawn), the Percent Effect was determined as 9.8%.
On the same count and under the same terms, then `Cc1ccc(CN2CCc3ncc(CNS(C)(=O)=O)n3CC2)o1`, with 15.3%; and `Cc1nc(CN2CCCC(NCc3c(C)nc4sccn34)C2)no1` (stereo not drawn), with 15.9%; and `Cc1cn2nc(N3CCCN(Cc4noc(C)n4)CC3)sc2n1`, with 13.4%.
Still for that read-out and setting: the figure for `CC(NC(=O)NCCNc1cnccn1)c1cccs1` (stereo not drawn) is 3.21%; for `CCOCC1CN(Cc2cccc(C#N)c2)Cc2nccn2C1` (stereo not drawn) it is 12.4%.
In the case of `COc1ccc(OCc2nc(C(=O)N3CC[C@H](O)[C@@H](O)C3)co2)cc1`, the Percent Effect is 12.8%.
On the same count and under the same terms, then `O=C(CN1CCCC1Cn1cncn1)NCCc1c(F)cccc1F` (stereo not drawn), with 7.36%; and `CN(C)c1ncnc2c1CCN(CC1CCOC1)CC2` (stereo not drawn), with 18.6%.
On the same count and under the same terms, the figure for `CC(C)N(CC(N)=O)Cc1csc(COc2ccc(F)cc2)n1` is 8.76%; for `Cc1nc(CN2CCCN(C(=O)c3ccccn3)CC2)oc1C` it is 10.8%.
On the same count and under the same terms, the figure for `O=C(c1cccnc1N1CCOCC1)N1CCCC1Cn1cccn1` (stereo not drawn) is -0.242%; for `CCN(C(=O)CN(C)C(c1cccc(F)c1)c1ccccn1)C1CC1` (stereo not drawn) it is 2.37%; for `Cc1nc(C2(NCC(=O)NCCc3cccs3)CCCC2)no1` it is 15.1%.
On to `CO[C@H]1CN(C(=O)c2ccccn2)[C@@H]2CCCO[C@H]12`, for which the Percent Effect is 17.5%.
In the case of `CCO[C@@H]1CO[C@@]2(CCCN(C(=O)c3ccc(OC)c(F)c3)C2)C1`, the Percent Effect is 16.5%.
On the same count and under the same terms, then `CC(C)S(=O)(=O)c1nnc(CCNC(=O)OC(C)(C)C)o1`, with 14.1%.
On to `CCc1c(C(=O)NC2CCS(=O)(=O)C2)cnn1-c1ccc(F)cc1` (stereo not drawn), for which the Percent Effect turned out to be 7.29%.
Same read-out and setting: then `CCn1nccc1CNC(=O)NC1CCCCC1`, with 9.98%; and `CN(Cc1ccsc1)C(=O)Nc1cccnc1N1CCCC1`, with 2.62%.
On the same count and under the same terms, the figure for `CCCC1(CO)CCCN(c2ncccc2F)C1` (stereo not drawn) is 14.8%; for `Cc1nc[nH]c1-c1nc2cc(S(=O)(=O)N3CCCC3)ccc2n1C` it is 8.16%.
The same measure, in the same setting: the figure for `CCNC(=O)N(C)Cc1ccc(SC)c(OC)c1` is 9.72%.
On to `COCC(=O)N1CCC(c2nc3ccc(-c4ccccc4)cn3n2)CC1`, for which the Percent Effect stood at 13.4%.
On to `CC(C(=O)NCc1ccnc(N2CCN(C)CC2)c1)n1cccn1` (stereo not drawn), for which the Percent Effect is -4.18%.
Still for that read-out and setting: the figure for `CCc1c(C)nc2cc(C3CCN(Cc4ccccc4F)C3)nn2c1O` (stereo not drawn) is 20.9%; for `O=C(COc1ccc(C(F)(F)F)cc1)NS(=O)(=O)c1cccnc1` it is 3.84%.
As to `CN(C)S(=O)(=O)c1ccc(OCCNCCn2cccn2)cc1`, the Percent Effect was 5.15%.
Still for that read-out and setting: then `O=C(CN1CCCC(O)C1)NC(=O)NCc1cccs1` (stereo not drawn), with 11.8%; and `CCOc1ncccc1CNC(=O)N1CCCC1c1ccncc1` (stereo not drawn), with 8.37%.
